# Bioassay records: PubChem BioAssay, National Center for Advancing Translational Sciences (NCATS)
# SMN2 splice up: enhancers of SMN2 splice variant expression; Potency, µM (highest dose often 46.1 µM), for inactives: at the top dose activity change, positive = activation, hits mostly activators; HEK293 SMN2-luciferase splicing reporter, luminescence, 30-36 h; AID 1458; hit rate 2.8% among 210,000; also: % of control where 0% means no effect; nearly all actives have a fitted effect of over 55% in size
#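 HEK293 cells carry an SMN2 […]–luciferase reporter in which exon 7 inclusion puts luciferase in frame. Cells were plated 10-12 h before compound addition, then incubated 30-36 h at 37C. ONE-Glo luminescence was read; sodium butyrate at 4.5 mM final served as control.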
# ELG1 genotox: induces genotoxicity in HEK293T cells with luciferase-tagged ELG1. Potency, µM (top dose mostly 46 µM), without a hit: at the highest dose activity change, positive = activation, most hits filed as activators. HEK293T ELG1-luciferase reporter, luminescence, 16 h. AID 504466. hit rate 1.3% among 330,000; also: % of control where 0% means no effect; nearly all actives have a fitted effect of over 60% in size
#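 Quantitative HTS format in 1536-well plates. HEK293T ELG1-luciferase reporter cells receive test compound and are incubated 16 hr at 37 °C, 5% CO2; ONE-Glo added, 30 min room temperature, then luminescence read.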
# Rab9 promoter act: activators of Rab9 promoter. AID 485297. Huh7 Rab9 promoter-luciferase reporter, luminescence, 24 h. hit rate 2.8% among 320,000. Potency, µM (titrated, usually from 9.22 µM), for the others: top-dose activation, negative = inhibition, usual class: activators; also: % of control where 0% means no effect; nearly all actives have a fitted effect of over 60% in size
#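 Cells were plated at 1500 per well in reduced-serum medium with 10% FBS and left 2 h. Compound in DMSO was then added for 24 h at 37 °C. Reporter signal was read by luminescence after 10 min with luciferase detection reagent.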
# FLuc counter: firefly luciferase modulation, counter-screen for miR-21 project; P08659; purified FLuc, Km substrates, luminescence inhibition; Potency, µM (doses to about 57.5 µM), for the others: at the highest dose activity change, negative = inhibition, usual class: inhibitors; hit rate 6.9% among 360,000; AID 588342;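 also: plate controls were vehicle for no effect and reference inhibitor for full effect; nearly all actives have a fitted effect of over 55% in size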
# Target sequence (P08659 whole entry, looked up): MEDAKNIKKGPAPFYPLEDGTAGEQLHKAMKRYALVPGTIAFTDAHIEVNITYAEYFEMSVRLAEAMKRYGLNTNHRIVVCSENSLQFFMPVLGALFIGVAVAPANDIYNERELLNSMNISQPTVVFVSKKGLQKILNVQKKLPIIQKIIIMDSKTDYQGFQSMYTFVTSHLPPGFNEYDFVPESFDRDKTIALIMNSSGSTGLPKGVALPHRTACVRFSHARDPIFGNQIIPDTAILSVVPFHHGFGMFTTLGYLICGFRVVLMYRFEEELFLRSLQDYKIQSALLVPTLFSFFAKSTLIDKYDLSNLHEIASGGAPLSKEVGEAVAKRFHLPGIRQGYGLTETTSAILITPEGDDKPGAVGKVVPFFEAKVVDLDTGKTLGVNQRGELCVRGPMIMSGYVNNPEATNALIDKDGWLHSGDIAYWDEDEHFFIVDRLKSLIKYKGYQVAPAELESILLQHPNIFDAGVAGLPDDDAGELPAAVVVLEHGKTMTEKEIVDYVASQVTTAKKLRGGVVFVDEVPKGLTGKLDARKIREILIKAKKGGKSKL
#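 Purified P. pyralis luciferase, 10 nM final, with Km-level 10 uM D-luciferin and 10 uM ATP in 50 mM Tris acetate pH 7.5, 10 mM Mg acetate, 0.01% Tween-20, 0.05% BSA; 6-point qHTS titration about 60 µM downward; luminescence read.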
# uPA generation: inhibitors of cell surface uPA generation | cell surface uPA generation assay, qHTS | Potency, µM (titrated, usually from 38.3 µM), without a hit: at the highest dose activity change, negative = inhibition, hits mostly inhibitors | hit rate 0.31% among 330,000 | AID 540303; active = well fitted inhibition curve with a large enough effect; inconclusive = small, poorly fitted or top-dose-only effect; inactive = no such curve, though single readings can be large or run the other way; tested in mouse RAW 264.7 cells; also: % is scaled to controls: 0 for no effect and ±100 for the full control effect; nearly all actives have a fitted effect of over 55% in size
# NPC1 prom act: activates the NPC1 promoter; Potency, µM (doses to about 9.22 µM), without a hit: top-dose activation, hits mostly activators; Huh7 NPC1 promoter luciferase reporter, 24 h; hit rate 2.4% among 320,000; also: % of control where 0% means no effect; nearly all actives have a fitted effect of over 60% in size
#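 Readout is luciferase luminescence, reflecting NPC1 promoter activation in stably transfected Huh7 cells after 24 h compound exposure at 37 °C in reduced-serum medium with 10% FBS.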
# The depositor's hits bear a star; u = inconclusive; x = not tested or not shown; [ ] = dose if it differs, or a comment. The list is not random: actives were taken first. Their share in the collection is about 7.3%. Unless noted, calls follow the shape of the dose curve; as a rule, active = well fitted curve in the direction sought with a large enough effect; inconclusive = small, poorly fitted or top-dose-only effect, or another doubt; inactive = no such curve, though single readings can be large; an effect the other way counts as inactive or inconclusive. Potency is read from the fitted curve at half-maximal effect.
SMILES,SMN2 splice up,ELG1 genotox,Rab9 promoter act,FLuc counter,uPA generation,NPC1 prom act
CC(C)OCCCNC(=O)c1cccc(NC(=O)c2ccccc2)c1,-3%,-3%,1%,-16%,-1%,-2%
COc1ccc2c(CNC3CCC(C)CC3)c(C(=O)O)n(Cc3ccccc3)c2c1 (centres undefined),x,x,x,-5%,x,x
Cn1ccnc1SCC(=O)Nc1sccc1C#N,4%,3%,11%,-4%,5%,2%
COc1ccccc1Nc1ccc(Nc2ccccc2OC)nn1,x,u,u,9.5µM*,-3%,u
COc1ccc(C(=O)c2coc3c2C(=O)C(=O)c2ccccc2-3)cc1,x,u,u,-16%,-5%,24%
COc1ccc(C(=O)/C(=C/c2cccs2)c2nc3ccccc3o2)cc1,-72%,u,3.5µM*,-12%,1%,4µM*
O=C(N/N=C\c1cccc([N+](=O)[O-])c1O)C1COc2ccccc2O1 (centres undefined),15%,2%,-5%,19µM*,-12%,6%
CCN(CC)c1cc2c(cc1F)c(=O)c(S(=O)(=O)c1ccc(OC)cc1)cn2CC,x,x,x,-8%,x,x
CCc1nnc(NC(=O)c2ccc3ccccc3n2)s1,2.8µM*,-15%,2.5µM*,13µM*,u,u
COc1ccccc1CN1CCNC(=O)C1=O,x,x,x,-1%,x,x
COc1ccc(OCC(=O)O/N=C(\N)Cc2cccs2)cc1,-7%[1.84 µM],5%,3%,u,0%,6%
CC(C)(C)C(=O)O/N=C(\N)COc1cccc(Cl)c1,x,8%,-1%,17µM*,14%,3%
NS(=O)(=O)c1ccc(CCN=C(NS(=O)(=O)c2cccs2)c2ccccc2)cc1,16%,2%,-4%,2%,5%,-1%
CCN(CC(=O)Nc1ccc(NC(C)=O)cc1)C(=O)/C=C/c1ccccc1,x,-3%,-3%,-1%,-2%,0%
Cc1cccc(C(=O)Nc2ccc(NC(=O)c3ccccc3)cc2)c1,x,-6%,-1%,24µM*,-5%,-1%
Cc1ccccc1OCc1nc2c3cnn(-c4cccc(F)c4)c3ncn2n1,12%,x,x,0%,x,x
COCCNc1nnc(SC(C)C(=O)Nc2c(C)n(C)n(-c3ccccc3)c2=O)s1 (centres undefined),x,-2%,0%,7%,3%,-3%
COc1ccc(/C=C/C(=O)Nc2cccc(C(C)=O)c2)cc1,11µM*,8%,u,0.95µM*,-4%,u
Cc1cccc(-n2ncc(C(=O)N3CCN(C4CCCCC4)CC3)c2C2CCN(C(=O)OC(C)(C)C)CC2)c1,x,x,x,-1%,x,x
CCS(=O)(=O)Nc1cc(-c2cn3ccc(C)cc3n2)ccc1C,u,x,x,12µM*,x,x
N/C(=N\OC(=O)C1CCCCC1)c1ccc(Br)cc1,x,u,u,9.5µM*,0%,19%
C=CCc1cccc(C=Nc2cccn3cc(-c4ccccc4)nc23)c1O,25µM*,u,u,-17%,5%,u
COc1ccc(OC)c(-c2noc(CSc3nnc(-c4ccccc4)n3-c3ccccc3)n2)c1,1%,x,x,-5%,x,x
CN(C)c1ccc(NC(=O)CN2C(=O)c3ccccc3Sc3ccc(C(=O)N4CCCC4)cc32)cc1,x,x,x,-4%,x,x
COc1ccc(-c2nc(C)c(CCNC(=O)c3ccc(F)c(F)c3)s2)cc1,x,x,x,21µM*,x,x
SMILES,SMN2 splice up,ELG1 genotox,Rab9 promoter act,FLuc counter,uPA generation,NPC1 prom act
COc1ccc(OCC(=O)Nc2nccs2)cc1,x,u,0.45µM*,3µM*,-4%,0.56µM*
CC(C)Cc1ccc(/C=C/C(=O)N2CCOCC2)cc1,13µM*,u,2.2µM*,11µM*,-2%,2.8µM*
COc1ccc(-c2coc3cc(OC(C)=O)ccc3c2=S)cc1,x,x,x,x,-1%,x
CCOC(=O)c1c(C)[nH]c(CCC(=O)NCc2cc(Br)ccc2OC)c1C,x,x,x,-8%,x,x
COc1nc(-c2ccc(C)cc2)ccc1-c1noc(-c2ccccc2Br)n1,1%,x,x,u,x,x
CC(=Nc1ccc(O)cc1)c1sc2ccccc2c1O,10µM*,4.6µM*,1.1µM*,2.4µM*,-15%,1.8µM*
Cn1cccc1-c1cc(C(=O)N/N=C/c2ccccc2Cl)[nH]n1,x,u,u,19µM*,2%,u
Cc1ccc(NC(=S)NNS(=O)(=O)c2ccc3ccccc3c2)cc1Cl,x,-7%,2%,-18%,1%,-2%
O=C(CCS(=O)(=O)c1cccs1)Nc1ccc(C(=O)Nc2cccc(Cl)c2)cc1,u,x,x,-5%,x,x
CCOCC(=O)Nc1nc2ccc(OCC)cc2s1,11µM*,8.2µM*,1.3µM*,8.5µM*,-7%,2.5µM*
CC(=O)Nc1ccc(-c2nnc(SCC(=O)Nc3ccc4c(c3)oc3ccccc34)n2C)cc1,-4%,1%,u,1.2µM*,1%,u
O=C(NCC1CCN(Cc2ccccc2Cl)CC1)c1cc2ccc3cccnc3c2[nH]1,x,x,x,-14%,x,x
CCCCOC(=O)c1ccc(NC(=O)CN2C(=O)NC3(CCCCCC3)C2=O)cc1,x,-1%,-3%,u,8.9µM*,0%
CCN(CC)CCN(C(=O)c1ccc(C(=O)OC)cc1)c1nc2ccc(Cl)cc2s1,x,x,x,1%,x,x
Cc1ccc2onc(CC(=O)N(C)c3ccccc3)c2c1,x,x,x,4.8µM*,x,x
CN(C)c1ccc(/C=N/NC(=O)c2ccco2)cc1,8.9µM*,4.1µM*,0.56µM*,2.7µM*,-7%,0.79µM*
CC(=O)N1CCC(C(=O)N2CCN(S(=O)(=O)c3cccs3)CC2)CC1,x,0%,3%,2%,-3%,-1%
Cc1[nH]n(-c2ccccc2)c(=O)c1/C=C1/C=c2ccccc2=N1,-1%,10%,21%,u,x,7%
CCOC(=O)C1CCCN(C(=O)c2ccc3c(c2)N(Cc2ccccc2F)C(=O)c2ccccc2S3=O)C1 (centres undefined),2%,x,x,1%,x,x
CC(C)N=C1NN=C(c2ccc(F)cc2)CS1,14µM*,1%,0.5µM*,9.5µM*,-13%,0.56µM*
CCC(=O)N1c2ccccc2CC1C(=O)NCCc1ccccc1Cl (centres undefined),x,x,x,1%,x,x
COC(=O)c1ccccc1NC(=O)C1=C(C)C(=O)OC12CCCCCC2,x,x,x,-4%,x,x
CCc1ccc(-c2cn3nc(CC)sc3n2)cc1,27%,x,x,0.6µM*,x,x
Cc1ccc(-c2cc(C(=O)N/N=C/c3ccccc3O)n[nH]2)o1,x,u,-1%,u,-10%,3%
CCc1nnc(NC(=O)c2ccc3c(=O)n4c(nc3c2)CCCCC4)s1,x,6%,27%,27µM*,-2%,13%
